PubChem BioAssay AID686979 (National Center for Advancing Translational Sciences (NCATS), 2013)
Screen size: about 420,000 compounds; about 50,000 (12%) were called active. Entries that show only a call come without a potency. Not shown: some 26% with an inconclusive outcome. The call rests on the fitted dose curve; in most records, active means well fitted inhibition curve with a large enough effect; inconclusive means small, poorly fitted or top-dose-only effect; inactive means flat fitted curve, though single readings scatter. Only a selection was taken, and actives are over-represented in it overall.

assay: qHTS for Inhibitors of human tyrosyl-DNA phosphodiesterase 1 (TDP1): qHTS in cells in presence of CPT; settings: chicken DT40 Tdp1-/-;hTDP1 cells + 20 nM CPT, ATP luminescence, 48 h; series mostly up to 46.2 µM; further: nearly all actives have a fitted effect of over 55% in size
How it was run: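 Chicken DT40 Tdp1-/- cells complemented with human TDP1, 400 cells/well, exposed to compounds plus 20 nM camptothecin for at least 48 h at 37 C; viability read as ATP content by CellTiter-Glo luminescence.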
Potency means the concentration at half of the fitted maximal effect.

| Compound | Potency | activity change, negative = growth inhibition |
| --- | --- | --- |
| COc1ccc(CNC(=O)COC(=O)C(CCSC)N2C(=O)c3ccccc3C2=O)cc1 (stereo not drawn) | inactive | – |
| CCCCn1c(N)c(N(CC(C)C)C(=O)CN(C)S(=O)(=O)c2ccc(F)cc2)c(=O)[nH]c1=O | inactive | – |
| CN1CCN(C(=O)C2=C[C@H](c3ccc4c(c3)OCO4)C[C@H](OCc3ccc(CO)cc3)O2)CC1 | inactive | – |
| CCOc1ccccc1C(=O)NCCCn1ccnc1 | inactive | – |
| COc1ccc2cc(S(=O)(=O)Nc3ccccn3)ccc2c1 | inactive | – |
| O=C1NC(Nc2nc3ccccc3s2)(C(F)(F)F)C(=O)N1C1CCCCC1 (stereo not drawn) | 25.9 µM (active) | – |
| Nc1ncnc2c1ncn2[C@@H]1O[C@H](CNCc2cccn2-c2nccs2)[C@@H](O)[C@H]1O | inactive | – |
| CCOC(=O)C1CCN(Cc2nnc(-c3cccc(Br)c3)o2)CC1 | inactive | – |
| COc1ccc(-c2csc(-c3cccs3)n2)cc1OC | inactive | – |
| CC(C)c1ccc(Cn2c(COc3ccccc3)nc3ccccc32)cc1 | 18.4 µM (active) | – |
| Cc1cc(C(=O)CC#N)c(C)n1-c1c(C)n(C)n(-c2ccccc2)c1=O | inactive | – |
| CCOC(=O)c1ccc(NC(=O)c2c(NCc3cccc(OC)c3)sc3c2CCC3)cc1 | 10.3 µM (active) | – |
| Cc1ccc(NC(=O)c2nc(S(=O)(=O)Cc3cccc(C)c3)ncc2Cl)cc1 | 0.651 µM (active) | – |
| COc1ccc(/C=C2\CCc3ccccc3C2=O)c(OC)c1OC | 23.1 µM (active) | – |
| COCCN(C(=S)Nc1ccccc1OC)C1CCN(C(C)C)CC1 | inactive | – |
| Cc1cc2nc3n(c2cc1C)CC1CC(C(=O)NCCC(C)C)N(C)C31 (stereo not drawn) | inactive | – |
| CC1CC(C)CN(C(=O)CCNC(=O)Cn2cnc3ccccc3c2=O)C1 (stereo not drawn) | inactive | – |
| CNC(=S)NNC(=O)c1sccc1OCc1ccccc1 | inactive | – |
| COc1ccccc1CSc1nc2ccccc2[nH]1 | inactive | – |
| COc1cccc(CN(C)C(=O)CC[C@H]2O[C@@H](n3cnc4c(NC(=O)c5ccccc5)ncnc43)[C@H](O)[C@@H]2O)c1 | inactive | – |
| CC(C)CN(C(=O)CSc1ncnc2sccc12)C1CCS(=O)(=O)C1 (stereo not drawn) | inactive | – |
| CC(C)CC(CCc1ccccc1)OS(N)(=O)=O (stereo not drawn) | inactive | – |
| CC(=O)Nc1ccc(NC(=O)COc2ccc(-c3ccccc3)cc2)cc1 | inactive | – |
| O=C(CSc1nc2[nH]c(=O)[nH]c(=O)c2s1)Nc1cccc(F)c1 | inactive | – |
| O=C(Cn1c(=O)n(Cc2ccccc2)c(=O)c2sc3ccccc3c21)Nc1ccccc1F | inactive | – |

| Compound | Potency | activity change, negative = growth inhibition |
| --- | --- | --- |
| Cc1ccc(CN2CCN(c3ccccc3Cl)CC2)o1 | inactive | – |
| CCOC(=O)N1CCN(C(=O)CSc2nc(=O)n3cccc(C)c3n2)CC1 | inactive | – |
| Cc1nn(-c2ccccc2)c(C)c1NC(=O)COc1ccc(Cl)cc1Cl | 16.4 µM (active) | – |
| COc1ccc(CNC(=O)[C@H](Cc2c[nH]c3ccccc23)NC(C)=O)cc1OC | inactive | – |
| CC(C)(C)c1ccc(CCC2OCC(CN3CCOCC3)O2)cc1 (stereo not drawn) | 20.6 µM (active) | – |
| CCOC(=O)c1cc(C#N)c(N2CCCCC2)nc1-c1ccccc1 | inactive | – |
| O=C(Nc1cccc(Cl)c1)OCc1ccccn1 | inactive | – |
| Cn1c(=N)n(CC(O)c2ccccc2)c2ccccc21 (stereo not drawn) | inactive | – |
| COc1ccccc1OCCCC(=O)Nc1ccc2c(c1)OCCO2 | inactive | – |
| COC(=O)CCNC(=O)c1ccc2[nH]c(C)c(C)c2c1 | inactive | – |
| CCOC(=O)c1cc(OC(=O)c2ccccc2Cl)n(-c2ccccc2)n1 | inactive | – |
| COc1cc(C(=O)NCc2ccncc2)cc(Br)c1OCc1ccccc1 | 18.4 µM (active) | – |
| O=C(CCN1C(=O)[C@@H]2Cc3ccccc3CN2C1=O)NCc1ccccc1 | inactive | – |
| O=C(c1cc(Cl)cc(Cl)c1)N1CCC(=O)N(C(COCc2ccccc2)Cc2ccccc2)CC1 (stereo not drawn) | 13 µM (active) | – |
| O=C(c1cn(-c2ccccc2)nc1-c1cccnc1)N1CCN(S(=O)(=O)c2ccccc2F)CC1 | inactive | – |
| COc1cccc(C(=O)Nc2nnc(S(=O)(=O)N(C)c3ccccc3)s2)c1 | inactive | – |
| CC(C)CC1(C(=O)NCc2ccccn2)C=CCN1C(=O)c1ccccc1 (stereo not drawn) | inactive | – |
| S=C(Cc1ccc(Cl)cc1)N1CCOCC1 | inactive | – |
| CC(/C=C/C1(O)C(C)CC(=O)CC1(C)C)OC1OC(CO)C(O)C(O)C1O (stereo not drawn) | inactive | – |
| c1ccc2c(c1)OC1OC2Oc2ccccc21 | inactive | – |
| O=C(COC(=O)c1ccccc1Br)Nc1nnc(-c2ccccc2)o1 | inactive | – |
| Cc1ccc(C)c(NC2=NCC(=O)N2c2ccc3c(c2)OCCO3)c1 | inactive | – |
| CCOC(=O)CSc1nnc(-c2cccc(Br)c2)o1 | inactive | – |
| CCOc1ccc(NC(=O)c2cccc3c2C(=O)N(CC2CCCO2)C3)cc1 (stereo not drawn) | inactive | – |
| CCc1ccccc1NC(=O)c1cc(-c2ccc3c(c2)OCO3)on1 | inactive | – |

| Compound | Potency | activity change, negative = growth inhibition |
| --- | --- | --- |
| CCC1OC(c2ccc([N+](=O)[O-])cc2)=Nc2ccccc21 (stereo not drawn) | inactive | – |
| COc1ccc(S(=O)(=O)NC(C)C(=O)NCc2ccncc2)cc1Cl (stereo not drawn) | inactive | – |
| CC(Nc1nc(N2CCCC2)nc2ccccc12)c1ccccc1 (stereo not drawn) | 23.1 µM (active) | – |
| Cc1cccc(C(=O)Nc2ccc(S(=O)(=O)N3CCCCC3c3cccnc3)cc2)c1 (stereo not drawn) | 23.1 µM (active) | – |
| COC(=O)c1cnc(Nc2cc(C)ccc2OC)c2ccccc12 | inactive | – |
| CC1COc2ccccc2N1C(=O)c1cccnc1Cl (stereo not drawn) | inactive | – |
| COc1cccc(/C=N/Nc2cc(C)nc(-c3ccccc3O)n2)c1O | 18.4 µM (active) | – |
| CNc1nc(=O)n(C2CCCO2)cc1C (stereo not drawn) | inactive | – |
| C#CC(CCN1CCCCC1)(OC)c1ccccc1 (stereo not drawn) | inactive | – |
| COc1ccc(N2CCN(C(=O)CN3C(=O)COc4ccccc43)CC2)cc1 | inactive | – |
| Cn1c2ccccc2c2cc(/C=C(\NC(=O)c3ccccc3)C(=O)NCC(=O)O)ccc21 | inactive | – |
| CCOC(=O)c1c(C)[nH]c(C)c1C(=O)COC(=O)/C=C/c1cccc([N+](=O)[O-])c1 | inactive | – |
| COCc1c(C(=O)NC2CCCCC2)cnn1-c1nccc(-c2ccccc2OC)n1 | – | 5.12% [at 9.04 µM] (inactive) |
| Cc1c(O)cc2c(c1C)O[C@](C)(CCC[C@H](C)CCC[C@H](C)CCCC(C)C)CC2 | inactive | – |
| O=C(O)CC12CC3CC(C1)CC(n1ncc(NCc4ccc(F)cc4)c(Cl)c1=O)(C3)C2 | inactive | – |
| Nc1nnc(SCC(=O)NCC(=O)Nc2ccc(F)c(F)c2F)s1 | inactive | – |
| Cn1cc(S(=O)(=O)NC(c2ccccc2)c2ccccc2)c(=O)n(C)c1=O | inactive | – |
| Cc1cc(C(=O)COc2ccccc2Cl)c(C)n1C1CC1 | 13 µM (active) | – |
| O=C(CSc1cccc[n+]1[O-])c1ccc(-c2ccccc2)cc1 | 0.92 µM (active) | – |
| O=C(NCc1cccs1)c1ccc(CS(=O)Cc2ccccc2Cl)o1 (stereo not drawn) | inactive | – |
| COc1ccc(S(=O)(=O)NCc2cccn2Cc2cccc(C)c2)cc1 | inactive | – |
| CN(Cc1c(F)cccc1Cl)S(=O)(=O)c1cccs1 | inactive | – |
| COC(=O)C1=CO[C@@H](O[C@@H]2O[C@H](CO)[C@@H](O)[C@H](O)[C@H]2O)C2C1C[C@H](O)[C@@H]2C (stereo partly drawn) | inactive | – |
| Cc1c(NC(=O)C(C)Oc2cccc(Cl)c2)c(=O)n(-c2ccccc2)n1C (stereo not drawn) | inactive | – |
| CCOc1ccc(NC(=S)N2CCCCCC2)cc1 | inactive | – |

| Compound | Potency | activity change, negative = growth inhibition |
| --- | --- | --- |
| CCC(C)N1C(=O)S/C(=C/c2ccc(Sc3nc4ccccc4[nH]3)o2)C1=O (stereo not drawn) | 14.6 µM (active) | – |
| CC1(C)CCc2cc(S(=O)(=O)N3CCN(c4nc(-c5cccs5)nc5ccccc45)CC3)ccc2O1 | inactive | – |
| COc1ccc(S(=O)(=O)n2nc(C)c(S(=O)(=O)N3CCOCC3)c2C)cc1 | inactive | – |
| CCCCCc1c(Cc2ccccc2)ncn1CCc1ccccc1OC | 2.59 µM (active) | – |
| Cc1nc([N+](=O)[O-])cn1CC(=O)Nc1ccc2c(c1)OCO2 | inactive | – |
| CCCCN(C(=O)c1nn(C)c(=O)c2ccccc12)c1c(N)n(CCC)c(=O)[nH]c1=O | inactive | – |
| O=C(NCc1cccc(CNC(=O)Nc2cccc(O)c2)c1)Nc1cccc(O)c1 | inactive | – |
| O=C(NCc1ccco1)c1ccc([N+](=O)[O-])cc1Cl | inactive | – |
| O=C1c2ccccc2C(=O)C1c1ccccc1F | inactive | – |
| O=C(NNC(=O)C1CCCC1)c1ccc(F)cc1 | inactive | – |
| CN(C(=O)c1ccccc1)c1nccnc1C#N | inactive | – |
| Cc1ccnc(NS(=O)(=O)c2ccc(NC(=O)c3oc4ccc(F)cc4c3C)cc2)n1 | inactive | – |
| CCCCc1ccc(NC(=O)CN2C(=O)NC(Cc3ccccc3)C2=O)cc1 (stereo not drawn) | inactive | – |
| COc1ccccc1C(=O)Nn1cnnc1 | inactive | – |
| CCCCn1nc(C(=O)N2CCc3ccccc32)c2ccccc2c1=O | 18.4 µM (active) | – |
| O=C(NCCSc1ncc(-c2ccccc2)[nH]1)c1ccco1 | inactive | – |
| O=C(O)c1[nH]c2ccccc2c1C(c1cccc(O)c1)c1c(C(=O)O)[nH]c2ccccc12 | inactive | – |
| COCCNc1nc(NCc2ccc(NC(C)=O)cc2)c2sccc2n1 | inactive | – |
| Cc1cc(C)cc(OCC(=O)Nc2cc(NC(=O)COc3cc(C)cc(C)c3)cc(C(=O)O)c2)c1 | inactive | – |
| CC1(C(=O)NCCc2c[nH]c3ccccc23)C=CC2(CCCCC2)N1C(=O)c1ccccc1 (stereo not drawn) | 18.4 µM (active) | – |
| COc1ccc(/C=N/Nc2ccccc2C(=O)O)cc1 | inactive | – |
| COc1cccc(OC)c1C(=O)Nc1sc2c(c1C(N)=O)CCCC2 | inactive | – |
| COC(=O)C(C)NC(=O)COc1ccc2ccccc2c1 (stereo not drawn) | inactive | – |
